Among the data in PubChem BioAssay (NCATS) are Potency, outcome and max response values, retold here.

Assay [1] has as its system Zika virus NS2B-NS3 protease (linked construct). Put plainly: Primary screen NINDS Rhodamine qHTS for Zika virus inhibitors (AID 1347160). Note: % is set by controls: 0 for no effect and ±100 for the full control effect; nearly all actives have a fitted effect of over 55% in size. An outline of the steps: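 Kinetic fluorescence (Ex 480 nm, Em 540 nm) over 15 min with 1.5 microM Rhodamine110 peptide and 25 nM linked protease.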
For orientation: Quantitative high-throughput screening tests each substance at several concentrations.

For assay [2], the target named is Calcium and integrin-binding protein 1 (Homo sapiens) (UniProt Q99828). In words: Primary qHTS for Identification of Calcium Integrin Binding Protein 1 (CIB1) Competitor (AID 1508620).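 Note: GST tagged CIB1 binding a fluorescein labelled alphaIIb integrin peptide tracer; top concentration of the series differs between compounds; % is set by controls: 0 for no effect and ±100 for the full control effect.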 A digest of the protocol:
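Fluorescence polarization competition: GST-tagged CIB1 (1 uM final) preincubated with compound 15 min at room temperature, then FITC-labelled alphaIIb peptide (100 nM final) added. After 15 min at room temperature, polarization read at Ex 480/Em 540.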

For assay [3], the target named is Glutathione peroxidase 1 (Homo sapiens) (UniProt P07203). Put plainly: Primary qHTS Assay for Inhibitors of Recombinant Selenoprotein Glutathione Peroxidase 1 (GPX1) (AID 1845191). Note: nearly all actives have a fitted effect of over 65% in size. An outline of the steps: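 GR-coupled assay: compounds preincubated 30 min at room temperature with GPX1, then reaction started with CHP; final 10 nM GPX1, 1 mM GSH, 0.5 mM CHP, 0.5 mM NADPH, 100 nM GR, 0.01% BSA, pH 7.5 Tris buffer. NADPH fluorescence (340/450 nm) read at 0 and 15 min.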
Chain of Glutathione peroxidase 1 (Homo sapiens) (P07203 whole entry, looked up): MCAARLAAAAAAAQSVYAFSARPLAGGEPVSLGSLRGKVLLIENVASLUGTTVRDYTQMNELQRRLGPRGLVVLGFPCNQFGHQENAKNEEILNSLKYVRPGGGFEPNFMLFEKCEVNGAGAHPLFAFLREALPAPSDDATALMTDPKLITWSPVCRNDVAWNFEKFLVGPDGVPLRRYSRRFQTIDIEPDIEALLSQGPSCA

Assay [4] concerns the target Phospholipid hydroperoxide glutathione peroxidase GPX4 (Homo sapiens) (UniProt P36969). In words: Primary qHTS Assay for Inhibitors of Recombinant Selenoprotein Glutathione Peroxidase 4 (GPX4) (AID 1845192). Note: nearly all actives have a fitted effect of over 65% in size. A digest of the protocol: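 GR-coupled assay: recombinant GPX4 preincubated 30 min with compound at room temperature; final 200 nM GPX4, 1 mM GSH, 0.5 mM cumene hydroperoxide, 0.5 mM NADPH, 100 nM GR, 0.01% BSA, pH 7.5 Tris. NADPH fluorescence (340/450 nm) read at 0 and 15 min.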

Assay [5] addresses Luciferin 4-monooxygenase (Photinus pyralis) (UniProt P08659). Put plainly: Primary firefly luciferase (FLuc) qHTS assay for identification of artifact compounds. (AID 1845220). Note: nearly all actives have a fitted effect of over 60% in size. Conditions: outcome: dose series up to 54.1 µM unless noted. A digest of the protocol: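 Titrated compounds were incubated 15 min at RT, protected from light, with luciferin and ATP at 10 uM; reaction started with 10 nM FLuc, luminescence imaged at 5 min, and concentration-response fitted by Hill equation.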

Assay [6] is described as follows: Primary fluorescence-based thiol-reactive (MSTI) qHTS assay for identification of artifact compounds. (AID 1845221).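 Note: thiol-reactive compounds lower the probe fluorescence signal; nearly all actives have a fitted effect of over 65% in size.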 A digest of the protocol: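 Thiol-reactive compounds detected by quenching of 4 uM MSTI fluorescence (525/598 nm) after 1 h room-temperature dark incubation in PBS pH 7.4, 2% DMSO. qHTS titration; percent inhibition Hill-fitted against Acetyl-MSTI/MSTI controls.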

Assay [7] relates to Nanoluciferase (engineered Oplophorus gracilirostris luciferase). In words: Primary Nanoluciferase (NLuc) qHTS assay for identification of artifact compounds. (AID 1845222).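 Note: NLuc secreted into diluted conditioned medium of S16 cells; 0% = DMSO and -100% = no enzyme.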 An outline of the steps: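 qHTS format, against NLuc in S16 cell-conditioned medium. Nano-Glo substrate 1:100 was added after 15 min at room temperature. Luminescence was taken after a further 5 min.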
The nature of assay [8]: Primary redox qHTS assay for identification of artifact compounds. (AID 1845223).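 Note: 0% = DMSO and 100% = reference compound.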 An outline of the steps:
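Amplex Red (25 uM) and HRP (250 mU/mL) in HBSS, with compounds for 15 min, then 250 uM DTT for 30 min, room temperature, dark. Fluorescence 525/598 nm read; normalized to DMSO and 10 uM DA3003; Hill fit.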

The next assay deals with HaCat. Put plainly: Cytotoxic Profiling of Annotated Libraries Using Quantitative High-Throughput Screening (AID 1296008). For max response: % is set by controls: 0 for no effect and ±100 for the full control effect. Note: nearly all actives have a fitted effect of over 60% in size. Note: potency is the fitted concentration of half-maximal effect. Conditions: Five cell lines viability, CellTiter-Glo ATP luminescence, 48-72 h; max response: hits give low values. An outline of the steps:
(§1)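 Cells exposed to compounds for 48 or 72 hr at 37 degrees Celsius. Viability read as ATP-coupled luminescence with CellTiter-Glo after 10 min at room temperature.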
For orientation: In ATP-based viability assays light output follows the ATP content of the culture.

The test system of another assay is NIH3T3. Described as above. As to conditions: Five cell lines viability, CellTiter-Glo ATP luminescence, 48-72 h; max response: hits give low values. An outline of the steps: as §1
In a further assay the test system is C33A. Put plainly: Primary qHTS to identify gynecologic anti-cancer compounds using libraries of approved drugs and bioactive compounds (AID 1345084). Note: nearly all actives have a fitted effect of over 55% in size. Note: potency is the fitted concentration of half-maximal effect. Conditions: Gynecologic cancer cell panel viability, ATPlite luminescence, 48 h; series mostly up to 57.5 µM. An outline of the steps:
(§2)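 Five-point cytotoxicity, 48 h drug exposure at 37 C, 5% CO2, on cells seeded 16 h beforehand. ATP content read by ATPlite luminescence.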

Another assay relates to CAOV3. The description is as above. As to conditions: Gynecologic cancer cell panel viability, ATPlite luminescence, 48 h; series mostly up to 57.5 µM. A digest of the protocol: as §2
A further assay has as its system Es-2. Described as above. Conditions: Gynecologic cancer cell panel viability, ATPlite luminescence, 48 h; series mostly up to 57.5 µM. A digest of the protocol: as §2
The subject of the next assay is Hek293T. The assay is described as above. Conditions: Gynecologic cancer cell panel viability, ATPlite luminescence, 48 h, control line for the selectivity index; series mostly up to 57.5 µM. An outline of the steps: as §2
A further assay has as its system OV90. Described as above. As to conditions: Gynecologic cancer cell panel viability, ATPlite luminescence, 48 h; series mostly up to 57.5 µM. An outline of the steps: as §2
The next assay concerns PA-1. The assay is described as above. As to conditions: Gynecologic cancer cell panel viability, ATPlite luminescence, 48 h; series mostly up to 57.5 µM. An outline of the steps: as §2
The subject of the next assay is Tov-21-G. Described as above. Conditions: Gynecologic cancer cell panel viability, ATPlite luminescence, 48 h; series mostly up to 57.5 µM. An outline of the steps: as §2
A further assay has as its system Tov112D. The assay is described as above. As to conditions: Gynecologic cancer cell panel viability, ATPlite luminescence, 48 h; series mostly up to 57.5 µM. A digest of the protocol:
as §2

The test system of a further assay is CASKI. The assay is described as above. As to conditions: Gynecologic cancer cell panel viability, ATPlite luminescence, 48 h; series mostly up to 57.5 µM. A digest of the protocol:
as §2

The next assay has as its system JEG-3. The assay is described as above. Conditions: Gynecologic cancer cell panel viability, ATPlite luminescence, 48 h; series mostly up to 57.5 µM. A digest of the protocol: as §2

Each structure is given as a SMILES string. Unmarked numbers belong to inactive results. Results filed as inconclusive are left out. Active and inactive are the calls of the source. Calls come from the whole dose curve; as a rule, active = well fitted curve in the direction sought with a large enough effect; inconclusive = small, poorly fitted or top-dose-only effect, or another doubt; inactive = no such curve, though single readings can be large; an effect the other way counts as inactive or inconclusive.

Chain of Calcium and integrin-binding protein 1 (Homo sapiens) (Q99828 whole entry, looked up): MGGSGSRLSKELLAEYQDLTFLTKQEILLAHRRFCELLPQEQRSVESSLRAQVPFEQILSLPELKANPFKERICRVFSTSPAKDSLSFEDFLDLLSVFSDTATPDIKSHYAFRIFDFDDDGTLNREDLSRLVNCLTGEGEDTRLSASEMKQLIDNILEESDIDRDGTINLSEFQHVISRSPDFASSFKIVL
Chain of Phospholipid hydroperoxide glutathione peroxidase GPX4 (Homo sapiens) (P36969 whole entry, looked up): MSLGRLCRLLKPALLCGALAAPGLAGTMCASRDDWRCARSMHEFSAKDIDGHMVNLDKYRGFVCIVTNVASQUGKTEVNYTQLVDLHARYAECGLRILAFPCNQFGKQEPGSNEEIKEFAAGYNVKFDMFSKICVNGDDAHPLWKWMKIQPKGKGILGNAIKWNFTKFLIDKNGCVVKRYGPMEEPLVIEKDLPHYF

Turning to `CO[C@H]1C[C@H](O[C@H]2CC[C@]3(C=O)[C@H]4CC[C@]5(C)[C@@H](C6=CC(=O)OC6)CC[C@]5(O)[C@@H]4CC[C@]3(O)C2)O[C@H](C)[C@H]1O`, the Potency entry in assay [1], in [2], in assay [3], in [4], in assay [6] and in assay [7] was “inactive” throughout. In addition, the Potency result in assay [8] is “inactive”. Moreover, in assay [5], the outcome is “inactive [at 25.7 µM]”. Moreover, the Potency in the assay with HaCat was 356 nM (active); in the assay on C33A it was 100 nM (active); with CAOV3, 199 nM (active); in the assay with Es-2, 141 nM (active); in the assay on Hek293T, 224 nM (active); in the assay on OV90, 891 nM (active). Further, the Potency is 141 nM (active) with PA-1, 141 nM (active) in the assay on Tov-21-G and 89.1 nM (active) with Tov112D. Further, the compound was called inactive with NIH3T3.

Consider `CO/C1=C\C(C)=C\[C@@H](C)[C@@H](O)[C@@H](C)C/C(C)=C/C=C/[C@H](OC)[C@@H]([C@@H](C)[C@@H](O)[C@H](C)[C@@]2(O)C[C@@H](O)[C@H](C)[C@@H](C(C)C)O2)OC1=O`, for which the Potency result in [1], in [2], in [4], in assay [6], in assay [7] and in [8] was “inactive” in each case. Also, the Potency entry with CASKI and in the assay with JEG-3 was “inactive” throughout. Further, the call in [5] was inactive. The Potency in the assay on C33A is 141 nM (active); with CAOV3, 126 nM (active); with Es-2, 79.4 nM (active); in the assay on Hek293T, 100 nM (active); in the assay on OV90 it was 89.1 nM (active); in the assay with PA-1 it was 89.1 nM (active). Moreover, the Potency in the assay with Tov112D is 100 nM (active).

For the compound `COc1cccc(NCC(F)Cn2c3ccc(Br)cc3c3cc(Br)ccc32)c1` (configuration not stated), the Potency entry in assay [1], in [2], in assay [3], in assay [4], in [6] and in [7] was “inactive” each time. Also, the Potency result with OV90 was “inactive”. The compound was called inactive in assay [5]. Moreover, the Potency in the assay on HaCat was 8200 nM (active); in the assay with NIH3T3 it was 20600 nM (active); with CASKI, 7940 nM (active); in the assay with PA-1, 20000 nM (active); with Tov112D, 10000 nM (active).

As for `Clc1ccc([C@]23CNC[C@H]2C3)cc1Cl`, the Potency entry (in assay [3]; in [4]; in assay [6]; in assay [7]; in [8]; with C33A) was “inactive” in each case. The Potency result with CAOV3, in the assay with CASKI, in the assay on Es-2, in the assay on Hek293T, in the assay on JEG-3 and in the assay with OV90 was “inactive” in each case. In addition, the Potency result with PA-1, in the assay on Tov-21-G and in the assay with Tov112D was “inactive” in each case. The result (in [5]; in the assay with HaCat) was inactive. Further, the max response with NIH3T3 was 1.31%.

On to `C[C@@H]1O[C@@H](O[C@H]2CC[C@@]3(C)C(CC[C@@H]4C3CC[C@]3(C)[C@@H](C5=CC(=O)OC5)CC[C@]43O)C2)[C@H](O)[C@H](O)[C@H]1O` (some centres not stated), for which the Potency entry in assay [1], in assay [2], in assay [4], in assay [6] and in assay [7] was “inactive” throughout. Further, in assay [5], the outcome was “inactive [at 25.7 µM]”. In addition, the Potency in the assay with HaCat is 2820 nM (active); with C33A, 1000 nM (active); in the assay on CAOV3 it was 3980 nM (active); in the assay with CASKI, 4470 nM (active); in the assay with Es-2 it was 1260 nM (active); in the assay on Hek293T, 1000 nM (active). Besides, the Potency in the assay with OV90 was 5620 nM (active); in the assay with PA-1, 1000 nM (active); in the assay with Tov-21-G it was 1000 nM (active); in the assay on Tov112D, 355 nM (active). In the assay with NIH3T3, the max response was -2.8%.
